Experimental data from ChEMBL document CHEMBL4513135, “CO-ADD screening of IQOG CSIS (Spain) compounds”.
Results with a measured potency or affinity are listed apart.

How the values were obtained:
[1] = tested on: Klebsiella pneumoniae; conditions: Concentration 32 ug.mL-1; ASSAY_TEST Inhibition of Bacterial Growth; detection method Absorption (OD600); MEDIA CAMHB; plate type 384well; NBS; CORNING #3640; time 18 hr
[2] = tested on: Candida albicans; conditions: 32 ug/mL
[3] = tested on: Cryptococcus neoformans; conditions: Concentration 32 ug.mL-1; ASSAY_TEST Inhibition of Fungal Growth; detection method Resazurin; Absorption (OD600-OD570); plate type 384well; NBS; CORNING #3640

COc1ccc(C=C2N=C(SC)N(C)C2=O)cc1
Inhibition [1]: -13.67%
Inhibition [2]: 0.01%
Inhibition [3]: -7.91%

CNCc1cc2cc(OCc3ccccc3)ccc2n1C.Cl
Inhibition [1]: 14.91%
Inhibition [2]: -0.02%
Inhibition [3]: 0.75%

NNC(=O)CCc1c[nH]c2ccccc12
Inhibition [1]: 5.25%
Inhibition [2]: 0.67%
Inhibition [3]: -3.69%

O=C(NNCCc1ccccc1)c1cc2ccccc2[nH]1
Inhibition [1]: 0.93%
Inhibition [2]: -1.59%
Inhibition [3]: -3.77%

C#CCN1CCc2nc3nc(N4CCCC4)c(C#N)cc3c(N)c2C1
Inhibition [1]: 10.68%
Inhibition [2]: 1.92%
Inhibition [3]: -92.31%

N#Cc1c(N)nc2[nH]nc(N)c2c1-c1ccccc1
Inhibition [1]: 17.63%
Inhibition [2]: 0.49%
Inhibition [3]: -62.75%

C#CCNc1nc(Cl)c(C#N)c(-c2ccccc2)c1C#N
Inhibition [1]: -23.73%
Inhibition [2]: 1.27%
Inhibition [3]: -7.07%

C#CCN(C)Cc1cc2cc(OCCCCC3CCN(Cc4ccccc4)CC3)ccc2n1C.Cl
Inhibition [1]: 25.34%
Inhibition [2]: 2.11%
Inhibition [3]: -16.02%

Nc1n[nH]c2c1C(c1ccccc1)CC(=O)N2 (stereo unspecified)
Inhibition [1]: 23.2%
Inhibition [2]: 1.67%
Inhibition [3]: -57.28%

N#CC1=C(N)Oc2c(ccc3ccccc23)C1c1ccccc1 (stereo unspecified)
Inhibition [1]: 10.23%
Inhibition [2]: 1.97%
Inhibition [3]: -37.74%

COC(=O)C(=Cc1ccccc1)NC(=O)c1ccccc1
Inhibition [1]: 12.18%
Inhibition [2]: 0.5%
Inhibition [3]: -5.65%

Cl.OCC1CCN(Cc2ccccc2)CC1
Inhibition [1]: 15.06%
Inhibition [2]: 1.47%
Inhibition [3]: -2.26%
